PubChem BioAssay AID411 (National Center for Advancing Translational Sciences (NCATS), 2006)
About 1,600 (2.2%) of roughly 72,000 compounds were called active. Where a call stands in place of a potency, no number is given. This excerpt belongs to a sample that is enriched for actives. Unmarked numbers belong to inactive results. Calls come from the whole dose curve; as a rule, active = well fitted inhibition curve with a large enough effect; inconclusive = small, poorly fitted or top-dose-only effect; inactive = flat fitted curve, though single readings scatter.

Target: Luciferin 4-monooxygenase (Photinus pyralis) (UniProt P08659)
Experiment: qHTS Assay for Inhibitors of Firefly Luciferase; note: nearly all actives have a fitted effect of over 40% in size
Conditions: purified firefly luciferase, luminescence, 8 min; series mostly up to 57.1 µM
Description: To aid in the interpretation of high-throughput screening (HTS) results derived from luciferase-based assays, we used quantitative HTS, an approach that defines the concentration-response behavior of each library sample, to profile the ATP-dependent luciferase from Photinus pyralis against more than 72 000 samples. Luciferase (PKLight, Cambrex Corporation) was assayed for its ability to generate light using ATP and luciferin as substrates. The ATP concentration in the assay (10 uM) was within the linear range of enzyme activity for the assay conditions used. See following reference for further details: [1] Auld DS, Southall NT, Jadhav A, Johnson RL, Diller DJ, Simeonov A, Austin CP, Inglese J. Characterization of chemical libraries for luciferase inhibitory activity. J Med Chem. 2008 Apr 24;51(8):2372-86. Auld DS, Zhang YQ, Southall NT, Rai G, Landsman M, Maclure J, Langevin D, Thomas CJ, Austin CP, Inglese J. A Basis for Reduced Chemical Library Inhibition of Firefly Luciferase Obtained from Directed Evolution. J. Med. Chem., 2009, 52 (5), pp 1450#1458 [3] Auld DS, Thorne N, Nguyen DT, Inglese J. A specific mechanism for nonspecific activation in reporter-gene assays. ACS Chem Biol. 2008 Aug 15;3(8):463-70. Auld DS, Thorne N, Maguire WF, Inglese J. Mechanism of PTC124 activity in cell-based luciferase assays of nonsense codon suppression. Proc Natl Acad Sci U S A. 2009 Mar 3;106(9):3585-90. Inglese J, Auld DS, Jadhav A, Johnson RL, Simeonov A, Yasgar A, Zheng W, Austin CP. Quantitative high-throughput screening: a titration-based approach that efficiently identifies biological activities in large chemical libraries. Proc Natl Acad Sci U S A. 2006 Aug 1;103(31):11473-8.
Four uL of substrate mix (final concentration, 50 mM imidazole pH 7.2, 50 mM KCl, 7 mM MgCl2, 10 uM ATP, 0.01% Tween 20, 0.05% BSA) was dispensed into white 1536 well plates. Twenty-three nL of compound was delivered by a pin tool and 2 uL of luciferase detector mix (PKLight, Cambrex) was added. Following 8-minute incubation at ambient temperature, luminescence was measured by a ViewLux (Perkin Elmer) at 5 seconds exposure/plate.
Potency is the fitted concentration of half-maximal effect.

Sequence of Luciferin 4-monooxygenase (Photinus pyralis) (P08659 whole entry, looked up): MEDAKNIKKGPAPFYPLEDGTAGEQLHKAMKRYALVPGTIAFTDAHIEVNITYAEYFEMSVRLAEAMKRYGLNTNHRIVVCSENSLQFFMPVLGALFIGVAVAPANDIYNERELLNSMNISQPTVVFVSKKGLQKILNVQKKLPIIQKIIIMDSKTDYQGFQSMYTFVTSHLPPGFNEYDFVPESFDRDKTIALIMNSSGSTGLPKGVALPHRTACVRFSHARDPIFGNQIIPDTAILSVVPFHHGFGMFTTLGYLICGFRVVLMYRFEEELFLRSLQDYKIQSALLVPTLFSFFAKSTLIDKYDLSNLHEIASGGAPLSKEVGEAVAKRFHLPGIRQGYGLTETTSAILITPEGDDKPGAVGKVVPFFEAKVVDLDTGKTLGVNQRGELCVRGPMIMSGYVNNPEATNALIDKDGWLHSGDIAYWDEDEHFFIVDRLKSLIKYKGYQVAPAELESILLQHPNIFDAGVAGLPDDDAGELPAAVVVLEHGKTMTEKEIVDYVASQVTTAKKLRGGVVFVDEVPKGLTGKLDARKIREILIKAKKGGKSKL

Structure (SMILES) | Potency | activity change, negative = inhibition
O=C(c1ccc2c(c1)OCCO2)C1CCN(S(=O)(=O)c2cccc(F)c2)CC1 | inactive | –
CC(C)=CCC/C(C)=C/CO/N=C1/C[C@@H](O)[C@@H](O)[C@@H]2[C@@H]3C(=O)N(C(C)(C)C)C(=O)[C@H]3CC[C@H]12 | – | 0.109% [at 11.4 µM]
Cc1cccc(-n2ncc3c(N4CCc5ccccc54)ncnc32)c1 | inactive | –
COc1ccc(Br)c2c1C[C@H](C(=O)O)CC2 | – | 3.64% [at 11.4 µM]
COc1ccc(C(=O)Nc2nncs2)c(OC)c1 | inactive | –
COc1ccc(N(C(=O)c2cccnc2)S(=O)(=O)c2ccc3c(c2)n(C)c(=O)n3C)cc1 | inactive | –
O=S(=O)(c1cccs1)N1CCN(Cc2ccccc2)CC1 | inactive | –
COc1ccccc1CNc1ccnc(-c2c(C)noc2C)n1 | – | -0.167% [at 2.29 µM]
O=C1CCC(C(=O)Nc2ccc(OC(F)F)cc2)N1 (stereo not drawn) | inactive | –
Cc1nc2cnc(N3CCN(C)CC3)nc2n(CCC#N)c1=O | – | 0.64% [at 11.4 µM]
O=C(O)C1CCN(c2ncnc3ccc(-c4ccccc4C(F)(F)F)cc23)CC1 | – | 0.203% [at 2.29 µM]
COc1cccc2sc(Nc3nc(C)c(C(C)=O)s3)nc12 | 5.01 µM (active) | –
O=C(c1cccc(C(=O)N2CCc3ccccc32)n1)N1CCc2ccccc21 | inactive | –
CCCC(=O)N1c2ccc(-c3csc(N)n3)cc2CC1C (stereo not drawn) | 12.6 µM (active) | –
CCc1cccc2c3c([nH]c12)C(CC)(CC(=O)O)OCC3 (stereo not drawn) | – | 0.413% [at 25.5 µM]
CN(C)c1ccc(-c2nc(NCCN3CCOCC3)c3ccccc3n2)cc1 | – | -10.7% [at 2.29 µM]
CC(c1nnc(SCC(=O)Nc2sccc2C#N)n1-c1ccc(Cl)cc1)N(C)C (stereo not drawn) | inactive | –
Cc1cnc(NC(=O)CSc2nnc(-c3ccc(Cl)cc3Cl)n2N)s1 | inactive | –
Cn1c(=NC(=O)c2cnccn2)sc2ccccc21 | 12.6 µM (active) | –
O=S(=O)(Nc1ccccn1)c1ccc(Oc2ccccc2)cc1 | inactive | –
COC(=O)c1sccc1NC(=O)c1csc2c1CCCC2 | inactive | –
CC(=O)/C(C)=N\O | inactive | –
COC(=O)CNS(=O)(=O)c1ccc(Cc2ccc(S(=O)(=O)NCC(=O)OC)cc2)cc1 | inactive | –
NS(=O)(=O)c1cc(Cl)c(Cl)c(S(N)(=O)=O)c1 | inactive | –
Cn1c(=NC(=O)CSCC(=O)N2CCCCC2)sc2ccccc21 | inactive | –
COc1ccc(Cc2nnnn2CC(=O)O)cc1 | inactive | –
CCN1C(=O)/C(=C2\SC(N3CCCCC3)=NC2=O)c2ccccc21 | 6.31 µM (active) | –

Structure (SMILES) | Potency | activity change, negative = inhibition
CC(=O)Cc1nsc(NC(=O)c2csc3c2CCCC3)n1 | inactive | –
COC(=O)c1ccc(NC(=O)c2ccco2)cc1 | 20 µM (active) | –
CCOc1ccc(-c2nnc(-c3ccco3)o2)cc1 | 7.94 µM (active) | –
Cn1c(=NC(=O)CSCC(=O)N2CCOCC2)sc2ccccc21 | inactive | –
COc1ccc(-c2noc(-c3cccc(OC)c3OC)n2)cc1OC | 6.31 µM (active) | –
CCOc1ccc(C(C)C)cc1S(=O)(=O)n1nc(C)cc1C | inactive | –
CCOC(=O)N1CCC(NC(=O)c2cnn3ccccc23)CC1 | inactive | –
CCOC(=O)C1CCN(C(c2cc3cc(C)cc(C)c3[nH]c2=O)c2nnnn2C2CCCCC2)CC1 (stereo not drawn) | inactive | –
CCCCN(C)C(=O)C1CCN(Cc2ccccn2)CC1 | inactive | –
CCn1nc(C(=O)OCC(=O)N2c3ccccc3CC2C)c2ccccc2c1=O (stereo not drawn) | inactive | –
O=C(c1ccc(F)cc1)C1CCN(CCCCc2ccccc2)CC1 | inactive | –
Cc1cc(C)c2c(c1)cc(C)c1nnc(SCC(=O)Nc3cc(C)on3)n12 | inactive | –
CCn1ccnc1C[C@@H]1COc2ccccc2O1 | inactive | –
O=C(NCCc1ccc2c(c1)OCCO2)c1cc2ccccc2o1 | inactive | –
O=C1C(c2ccccn2)=[N+]([O-])c2ccccc21 | inactive | –
Cc1ccc2nc(-c3ccc(SCC(=O)Nc4cc(C)on4)nc3)[nH]c2c1 | 2.51 µM (active) | –
CCC(=O)N1c2ccc(S(=O)(=O)CCC(=O)N3CCN(c4ccccc4)CC3)cc2CC1C (stereo not drawn) | inactive | –
O=C(Nc1ccncc1)c1c(F)cccc1F | inactive | –
COc1ccc(NC2CC(=O)N(C)C2=O)cc1 (stereo not drawn) | inactive | –
Cc1nc(SCC(=O)Nc2cc(C)on2)c2c(C)c(C)sc2n1 | inactive | –
COc1ccc(-c2nn(-c3ccccc3)cc2C(=O)Nc2nc(CC(C)=O)ns2)cc1 | inactive | –
CCN(Cc1ccncc1)C(=O)[C@@H](CO)c1ccccc1 | inactive | –
O=c1oc2cc(O)ccc2cc1-c1ccc(F)cc1 | inactive | –
COC(=O)c1sc(NC(=O)c2csc3c2CCCC3)nc1C | 10 µM (active) | –
CCOC(=O)c1sc(NC(=O)c2cc(S(=O)(=O)N3CCOCC3)ccc2C)nc1C | inactive | –
COC(=O)c1sc(NC(=O)c2ccc(OC)cc2OC)nc1C | 0.0794 µM (active) | –
